Reference: PubChem BioAssay
Calls of active or inactive are those of the source.

Columns and labels:
[1] = E. coli DRC41 culture turbidity changes, primary screen, E. coli filamentation inducer project, strain DRC41, OD650, 48 h (AID 1152);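 also: E. coli MC1000 strain DRC41 lacking acrAB efflux pump and sulA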; details: E. coli DRC41 (acrAB sulA), higher = more signal, called active from +8 up or from −8 down
[2] = small-molecule binders of probe aLefty1, primary screen, biochemical, small-molecule microarray, 635/667 nm fluorescence (AID 1153); details: higher = more signal;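 also: score merges spot fluorescence with signal-to-noise ratio from the scanned slide images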
[3] = PSAC antagonists in infected red cells, primary screen, cell-based, P. falciparum Indochina, OD700, 1 h (AID 1154); details: P. falciparum Indochina infected RBC osmotic lysis, higher = more signal, called active from +8 up or from −8 down
[4] = PSAC antagonists in infected red cells, primary screen, cell-based, P. falciparum Indochina, OD700, 2 h (AID 1155);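 also: lysis reports solute entry through the parasite surface anion channel PSAC; channel blockers reduce lysis of infected cells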; details: P. falciparum Indochina infected erythrocytes, osmotic lysis OD700; higher = more signal, called active from +8 up or from −8 down
[5] = osmotic lysis modulators in infected erythrocytes, primary screen, PSAC antagonist project, cell-based, P. falciparum Indochina, OD700, 3 h (AID 1156); details: higher = more signal, called active from +8 up or from −8 down
[6] = PSAC antagonists in infected red cells, primary screen, cell-based, P. falciparum Indochina, OD700, 18 h (AID 1157); details: P. falciparum Indochina infected erythrocytes, osmotic lysis OD700, 18 h; higher = more signal, called active from +8 up or from −8 down
[7] = modulators of S6 phosphorylation in cells, primary screen, cell-based, A549, cytoblot, luminescence, serum-stimulated (AID 1158); details: A549 phospho-S6 cytoblot, 5 h, higher = more signal;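 also: serum-stimulated A549 lung adenocarcinoma cells; signal is phosphorylated S6 detected by cytoblot immunostaining with HRP secondary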
[8] = biological target: NADPH oxidase 2 (Homo sapiens) (UniProt P04839); test: NOX2-dependent H2O2 signal modulators, primary screen, NOX inhibitor project, cell-based, HEK293-NOX2, PMA-stimulated, Amplex Red fluorescence (AID 1159); details: 45 min, higher = more signal, called active from +8 up or from −8 down; also: test concentration not given here
[9] = biological target: NADPH oxidase 4 (Homo sapiens) (UniProt Q9NPH5); test: NOX4-dependent H2O2 signal modulators, primary screen, NOX inhibitor project, cell-based, HEK293-NOX4, tetracycline-induced, Amplex Red fluorescence (AID 1160); details: 45 min, higher = more signal, called active from +8 up or from −8 down
[10] = biological target: NADPH oxidase 5 (Homo sapiens) (UniProt Q96PH1); test: NOX5-dependent H2O2 signal modulators, primary screen, NOX inhibitor project, cell-based, HEK293-NOX5, Amplex Red fluorescence (AID 1161); details: HEK293-NOX5, ionomycin, 45 min, higher = more signal
Chain of NADPH oxidase 5 (Homo sapiens) (Q96PH1 whole entry, looked up): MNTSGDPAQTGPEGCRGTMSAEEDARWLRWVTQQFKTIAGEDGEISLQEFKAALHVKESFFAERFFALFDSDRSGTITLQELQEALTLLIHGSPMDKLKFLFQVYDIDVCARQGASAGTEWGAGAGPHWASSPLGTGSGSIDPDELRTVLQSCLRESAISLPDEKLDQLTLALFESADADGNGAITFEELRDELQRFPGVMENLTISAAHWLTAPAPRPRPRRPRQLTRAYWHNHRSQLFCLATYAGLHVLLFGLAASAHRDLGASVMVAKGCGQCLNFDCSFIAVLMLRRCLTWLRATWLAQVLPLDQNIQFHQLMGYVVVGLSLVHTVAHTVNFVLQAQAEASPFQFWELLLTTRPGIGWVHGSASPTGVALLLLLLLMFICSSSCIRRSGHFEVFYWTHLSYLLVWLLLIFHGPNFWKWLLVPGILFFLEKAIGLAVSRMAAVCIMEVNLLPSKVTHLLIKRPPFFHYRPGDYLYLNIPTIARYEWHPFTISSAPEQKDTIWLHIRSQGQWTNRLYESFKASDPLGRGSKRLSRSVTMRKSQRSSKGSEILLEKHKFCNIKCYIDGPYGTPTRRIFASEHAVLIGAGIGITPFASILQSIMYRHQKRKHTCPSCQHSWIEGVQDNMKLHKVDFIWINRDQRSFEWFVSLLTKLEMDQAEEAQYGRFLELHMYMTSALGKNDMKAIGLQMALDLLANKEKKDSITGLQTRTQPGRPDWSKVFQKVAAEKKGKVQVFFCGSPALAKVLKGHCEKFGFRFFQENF

Chain of NADPH oxidase 2 (Homo sapiens) (P04839 whole entry, looked up): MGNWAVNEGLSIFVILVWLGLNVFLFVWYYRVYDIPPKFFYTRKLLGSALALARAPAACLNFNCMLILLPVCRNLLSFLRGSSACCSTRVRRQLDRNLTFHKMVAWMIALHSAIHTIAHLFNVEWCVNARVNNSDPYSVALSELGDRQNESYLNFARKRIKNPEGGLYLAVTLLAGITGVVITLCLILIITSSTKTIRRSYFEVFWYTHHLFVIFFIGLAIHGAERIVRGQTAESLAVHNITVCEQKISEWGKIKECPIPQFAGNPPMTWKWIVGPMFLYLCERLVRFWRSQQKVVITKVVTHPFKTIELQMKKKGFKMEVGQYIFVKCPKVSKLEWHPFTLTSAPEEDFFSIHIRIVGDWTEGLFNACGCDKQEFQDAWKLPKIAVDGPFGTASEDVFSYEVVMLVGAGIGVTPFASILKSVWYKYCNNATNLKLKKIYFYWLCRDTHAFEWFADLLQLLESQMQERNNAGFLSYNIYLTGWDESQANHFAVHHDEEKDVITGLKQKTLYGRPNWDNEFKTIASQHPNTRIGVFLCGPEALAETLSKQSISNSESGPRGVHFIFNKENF
Chain of NADPH oxidase 4 (Homo sapiens) (Q9NPH5 whole entry, looked up): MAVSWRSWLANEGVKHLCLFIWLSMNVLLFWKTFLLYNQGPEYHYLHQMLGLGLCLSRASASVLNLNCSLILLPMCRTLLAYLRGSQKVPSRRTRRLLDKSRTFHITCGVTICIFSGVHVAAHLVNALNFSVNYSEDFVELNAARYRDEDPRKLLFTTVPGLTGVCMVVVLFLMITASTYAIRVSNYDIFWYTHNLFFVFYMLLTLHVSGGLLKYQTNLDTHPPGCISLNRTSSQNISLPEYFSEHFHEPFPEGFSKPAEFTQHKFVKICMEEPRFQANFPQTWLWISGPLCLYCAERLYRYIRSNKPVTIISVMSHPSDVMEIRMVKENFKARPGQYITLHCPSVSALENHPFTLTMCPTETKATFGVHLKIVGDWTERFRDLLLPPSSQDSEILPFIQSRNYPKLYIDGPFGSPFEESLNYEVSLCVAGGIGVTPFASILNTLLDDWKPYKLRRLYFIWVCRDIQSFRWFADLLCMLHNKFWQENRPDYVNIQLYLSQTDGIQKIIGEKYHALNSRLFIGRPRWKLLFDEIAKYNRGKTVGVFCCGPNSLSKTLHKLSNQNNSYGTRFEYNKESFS

| SMILES | z-score [1] | composite z-score [2] | z-score [3] | z-score [4] | z-score [5] | z-score [6] | z-score [7] | z-score [8] | z-score [9] | z-score [10] |
| --- | --- | --- | --- | --- | --- | --- | --- | --- | --- | --- |
| COC(=O)[C@H](Cc1ccccc1)N1CC(/C=C/C2CC2)=C[C@H]1[C@H](O)Cc1ccccc1 | -0.555 (inactive) | -0.012 | 1.74 (inactive) | 0.714 (inactive) | -0.377 (inactive) | 0.5 (inactive) | 0.184 | -4.7 (inactive) | -0.819 (inactive) | -0.607 |
| COc1cc2c(cc1O)C(C)N(Cc1ccc([N+](=O)[O-])o1)CC2 (stereo not given) | -0.984 (inactive) | 0.245 | 18.3 (active) | 2.09 (inactive) | 0.831 (inactive) | 0.424 (inactive) | -0.31 | -4.17 (inactive) | -2.17 (inactive) | -3.28 |
| C=CCOC(=O)[C@H]1[C@@H]2C(=O)O[C@@H](c3ccccc3)[C@@H](c3ccccc3)N2[C@@H](c2ccc(OCCOC(=O)[C@H]3C[C@H]4C(=O)N[C@@H](CCCCNC(C)=O)C(=O)N4[C@H]3c3ccc(O)cc3)cc2)[C@]12C(=O)Nc1ccccc12 | 3.24 (inactive) | 0.026 | 1.59 (inactive) | 0.512 (inactive) | -0.821 (inactive) | -0.927 (inactive) | 1.4 | 1.89 (inactive) | 1.44 (inactive) | 1.04 |
| COc1ccc([Si](C)(C)[C@H]2[C@H](CC(=O)N(CCO)Cc3ccccc3)O[C@@]3(C(=O)N(Cc4cccc(N5CCOC5=O)c4)c4ccccc43)[C@@H]2C)cc1 | 0.359 (inactive) | 0.114 | 12.9 (active) | 2.72 (inactive) | 1.68 (inactive) | 1.31 (inactive) | 0.315 | 0.681 (inactive) | 0.7 (inactive) | 2.48 |
| CC(c1ccccc1)C(O)C1C=CC2C(=O)N(c3ccccc3)C(=O)C2N1Nc1ccc([N+](=O)[O-])cc1 (stereo not given) | 0.179 (inactive) | 0.175 | 20.8 (active) | 5.25 (inactive) | 0.283 (inactive) | 1.61 (inactive) | -0.438 | -0.7 (inactive) | -1.18 (inactive) | -1.38 |
| CCOC(=O)C1=C[C@@H](c2ccccc2)N(S(=O)(=O)c2ccc(C)cc2)[C@H]1c1ccccc1Cl | -1.18 (inactive) | 0.138 | 1.35 (inactive) | 1.16 (inactive) | -0.0415 (inactive) | 0.805 (inactive) | -0.48 | 0.574 (inactive) | 0.138 (inactive) | 0.405 |
| CN(C)c1ccc(C(O)C2C=CC3C(=O)N(c4ccccc4)C(=O)C3N2Nc2ccc([N+](=O)[O-])cc2)cc1 (stereo not given) | -1.16 (inactive) | 0.388 | 4.9 (inactive) | 1.16 (inactive) | 1.69 (inactive) | 0.73 (inactive) | -0.503 | -1.95 (inactive) | -4.56 (inactive) | -4.69 |
| COCC1=C2[C@@H](CCc3ccccc3)OB(O)C[C@@H]2[C@@H]2C(=O)C=CC(=O)[C@@H]2C1 | -0.204 (inactive) | -0.0386 | 2.09 (inactive) | -0.122 (inactive) | -0.623 (inactive) | -0.0621 (inactive) | 0.154 | -0.109 (inactive) | -0.383 (inactive) | 1.01 |
| O=C(CS)NCCCCCNC(=O)[C@@H]1C[C@@H]2C(=O)N3CCC[C@H]3C(=O)N2[C@@H]1c1cccc(OCCO)c1 | -1.26 (inactive) | -0.781 | 2.76 (inactive) | 0.465 (inactive) | -0.87 (inactive) | 0.277 (inactive) | -0.645 | 1.97 (inactive) | 0.231 (inactive) | -0.232 |
| COC(=O)[C@@]1(Cc2ccc(OC)cc2)[C@H]2c3cc(C(=O)N(C)C)n(C[C@H](O)CO)c3C[C@H]2CN1C(=O)c1ccccc1 | -1.99 (inactive) | 0.523 | 5.61 (inactive) | 0.936 (inactive) | 1.98 (inactive) | 1.23 (inactive) | -0.364 | 0.452 (inactive) | -0.281 (inactive) | -0.527 |
| O=C(NCC(F)(F)F)[C@@H]1c2ccccc2C(=O)N(Cc2ccccc2C(F)(F)F)[C@H]1c1ccc(CO)cc1 | 0.142 (inactive) | -0.0164 | 1.45 (inactive) | 0.478 (inactive) | 0.239 (inactive) | 0.109 (inactive) | -0.537 | 0.536 (inactive) | 0.0258 (inactive) | -0.284 |
| Cn1cccc1C(O)C1C=CC2C(=O)NC(=O)C2N1Nc1ccc(Cl)cc1Cl (stereo not given) | -3.18 (inactive) | 0.0981 | 2.16 (inactive) | 1.35 (inactive) | 0.304 (inactive) | 1.07 (inactive) | -1.42 | -0.663 (inactive) | -3.85 (inactive) | -2.71 |
| COC(=O)C(CC#Cc1ccc2c(c1)[C@]1(C(=O)N2)[C@H](C(=O)N2CCN(c3ncccn3)CC2)[C@H]2C(=O)O[C@H](c3ccccc3)[C@H](c3ccccc3)N2[C@@H]1c1ccc(OCCO)cc1)C(=O)OC | 0.454 (inactive) | 0.2 | 11 (active) | 2.86 (inactive) | 1.03 (inactive) | 1.4 (inactive) | 0.311 | 1.36 (inactive) | 0.504 (inactive) | 1.53 |
| C[N+](C)(C)CCCC[C@@H]1NC(=O)[C@H]2C[C@@H](C(=O)NCCCCCCN)[C@@H](c3ccc(O)cc3)N2C1=O | 0.429 (inactive) | 0.284 | 0.625 (inactive) | 0.328 (inactive) | -2.08 (inactive) | 0.326 (inactive) | 0.191 | 0.00341 (inactive) | -1.73 (inactive) | 0.273 |
| CCOC(=O)C1=CC[C@@H](c2ccccc2C(F)(F)F)N(S(=O)(=O)c2ccc(C)cc2)[C@H]1c1ccc(C#N)cc1 | -0.53 (inactive) | 0.165 | 0.873 (inactive) | 1.65 (inactive) | 0.341 (inactive) | 0.876 (inactive) | -0.669 | 0.823 (inactive) | 0.699 (inactive) | 0.102 |
| CCOC(=O)C[C@H]1[C@H](OC(=O)c2cc3ccccc3oc2=O)[C@@H](NC(=O)c2ccc(-c3ccccc3)cc2)c2cc(OCCCO)ccc2N1C(=O)c1ccccc1 | 1.27 (inactive) | 0.0839 | 0.697 (inactive) | -1.44 (inactive) | -0.249 (inactive) | -2.22 (inactive) | 0.683 | -1.47 (inactive) | 0.178 (inactive) | 0.748 |
| Cc1ccc(S[C@]2(C(=O)NCC(F)(F)F)CC(=O)N(Cc3ccccc3C(F)(F)F)[C@@H]2c2ccc(CO)cc2I)cc1 | 0.637 (inactive) | -0.135 | 3.79 (inactive) | 0.853 (inactive) | 1.1 (inactive) | 0.205 (inactive) | -0.142 | 2.28 (inactive) | -1.06 (inactive) | 1.94 |
| COC(=O)c1ccc([C@H](NC(=O)c2ccco2)[C@]2(C)C[C@H]2C2CCCCC2)cc1 | -2.39 (inactive) | 0.527 | 16.4 (active) | 2.52 (inactive) | 1.33 (inactive) | 1.3 (inactive) | -0.357 | -0.803 (inactive) | -2.56 (inactive) | 0.289 |
| C=CCN1C(=O)[C@@]2(CCS(=O)(=O)c3ccccc3)N=C(c3ccc(OCCCO)cc3)O[C@H]2c2ccccc21 | -0.135 (inactive) | 0.235 | 29.9 (active) | 25.2 (active) | 1.73 (inactive) | 6.35 (inactive) | 1.06 | -1.42 (inactive) | 1.35 (inactive) | -0.428 |
| COC(=O)[C@@]1(Cc2ccccc2)[C@H]2c3cc(C(=O)N(C)C)n(CCN4CNCC4=O)c3C[C@H]2CN1C(=O)c1ccccc1 | -0.65 (inactive) | 0.673 | 0.274 (inactive) | 0.759 (inactive) | 0.307 (inactive) | 0.789 (inactive) | -0.646 | 0.61 (inactive) | 0.554 (inactive) | 0.0884 |
| COCCOC(=O)N1C(=O)[C@@]2(c3cc(C#Cc4ccc(OC)cc4)ccc31)[C@H](C(=O)Nc1nc3ccccc3s1)[C@H]1C(=O)O[C@H](c3ccccc3)[C@H](c3ccccc3)N1[C@@H]2c1ccc(OCCO)cc1 | -0.221 (inactive) | 0.0524 | 6.99 (inactive) | 3.22 (inactive) | 1.26 (inactive) | 2.25 (inactive) | -0.45 | 2.03 (inactive) | -1.07 (inactive) | 0.518 |
| [N-]=[N+]=NCc1ccccc1C[C@]1(C(N)=O)N=C(c2ccc(OCCCO)cc2)O[C@H]1c1ccccc1 | 1.06 (inactive) | -0.227 | 21 (active) | 3.55 (inactive) | 0.0533 (inactive) | 0.913 (inactive) | 0.349 | -3.27 (inactive) | -0.839 (inactive) | -1.95 |
